VACV Venus inh = inhibitors of vaccinia virus (Venus reporter). Potency, µM (highest dose often 36.5 µM), inactives show top-dose activity change, negative = inhibition, most hits filed as inhibitors. 0.46% of 330,000 active. Vaccinia virus Venus reporter expression, fluorescence; calls by dose curve; tested in A549 cells; note: nearly all actives have a fitted effect of over 30% in size
VACV mCherry inh = inhibitors of vaccinia virus infection (mCherry reporter signal). 0.63% of 310,000 active. Potency, µM (series often up to 36.5 µM), for inactives: at the top dose activity change, negative = inhibition, actives largely listed as inhibitors. Vaccinia virus mCherry reporter infection, fluorescence. AID 720579; calls by dose curve; tested in A549 cells; note: nearly all actives have a fitted effect of over 35% in size
Giardia FBPA inh-1 = blocks Giardia fructose-bisphosphate aldolase activity; 0.71% of 290,000 active; purified Giardia FBPA; Potency, µM (series often up to 59.6 µM), for the others: at the highest dose activity, negative = inhibition, usual class: inhibitors; note: nearly all actives have a fitted effect of over 55% in size
Target sequence (A8B2U2 whole entry, looked up): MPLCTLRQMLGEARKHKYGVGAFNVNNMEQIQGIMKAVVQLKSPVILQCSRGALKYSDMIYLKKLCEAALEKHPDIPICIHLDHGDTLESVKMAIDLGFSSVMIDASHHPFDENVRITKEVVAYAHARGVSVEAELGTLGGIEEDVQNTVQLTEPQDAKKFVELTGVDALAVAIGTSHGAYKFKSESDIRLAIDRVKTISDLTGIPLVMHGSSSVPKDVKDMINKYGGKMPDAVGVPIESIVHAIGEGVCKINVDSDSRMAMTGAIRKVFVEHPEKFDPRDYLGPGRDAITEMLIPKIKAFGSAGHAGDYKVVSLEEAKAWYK
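40 nM FBPA preincubated 10 min at RT with compound (up to 57.5 uM final), then substrate plus GAPDH/TPI/NAD/arsenate coupling and diaphorase/resazurin added. Fluorescence read after 20 min at RT, 525/598 nm.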
FMDV inh = antivirals against foot and mouth disease virus; FMDV antiviral cell-based qHTS; Potency, µM (titrated, usually from 57.9 µM), without a hit: at the highest dose activity change, negative = inhibition, usual class: inhibitors; 1.2% of 410,000 active; AID 1159524; calls by dose curve; tested in HEK293T cells; note: read-out not given here; nearly all actives have a fitted effect of over 45% in size
Giardia growth = blocks growth of Giardia lamblia trophozoites; Giardia lamblia trophozoite growth inhibition; Potency, µM (highest dose often 57.5 µM), without a hit: top-dose activity change, negative = inhibition, actives largely listed as inhibitors; 5% of 1,500 active; shares compounds with Giardia FBPA inh-1;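 note: trophozoites exposed to compound for 48 h at 37 °C; nearly all actives have a fitted effect of over 70% in size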
Mammalian tox = toxic to mammalian cells in Giardia aldolase counter-screen | 4% of 1,500 active | Potency, µM (series often up to 57.5 µM), for the others: top-dose viability change, negative = toxicity, actives largely listed as inhibitors | shares compounds with Giardia FBPA inh-1 | mammalian cell viability counter-screen, qHTS;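 note: Chinese hamster ovary cells used as mammalian cytotoxicity surrogate; viability measured as cellular ATP by luminescence; compound exposure lasted 48 h before reading; nearly all actives have a fitted effect of over 60% in size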
Giardia FBPA inh-2 = confirmation of Giardia fructose-bisphosphate aldolase inhibitors | shares compounds with Giardia FBPA inh-1 | purified Giardia aldolase enzyme activity, qHTS | Potency, µM (top dose mostly 57.5 µM), without a hit: top-dose activity change, negative = inhibition, actives largely listed as inhibitors | 5% of 1,500 active | AID 2787; note: nearly all actives have a fitted effect of over 45% in size
Rabbit aldolase = rabbit FBP aldolase inhibition by Giardia aldolase hits; shares compounds with Giardia FBPA inh-1; Rabbit muscle FBPA enzyme inhibition, selectivity counter-screen; Potency, µM (top dose mostly 57.5 µM), for inactives: top-dose activity, negative = inhibition, most hits filed as inhibitors; 4% of 1,500 active; note: nearly all actives have a fitted effect of over 60% in size
Target sequence (P00883 whole entry, looked up): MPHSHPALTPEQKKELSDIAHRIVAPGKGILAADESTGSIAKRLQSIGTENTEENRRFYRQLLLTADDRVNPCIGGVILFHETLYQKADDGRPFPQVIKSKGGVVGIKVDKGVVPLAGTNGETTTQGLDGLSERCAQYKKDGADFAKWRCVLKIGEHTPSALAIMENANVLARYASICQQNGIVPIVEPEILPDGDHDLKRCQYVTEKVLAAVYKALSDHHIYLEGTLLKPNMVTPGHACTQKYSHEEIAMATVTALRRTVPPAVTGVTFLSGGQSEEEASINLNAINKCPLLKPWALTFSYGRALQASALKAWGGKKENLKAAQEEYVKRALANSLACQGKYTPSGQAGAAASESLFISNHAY
GAPDH coupling = GAPDH inhibition flagged for Giardia aldolase hits; shares compounds with Giardia FBPA inh-1; GAPDH coupling enzyme counterscreen, biochemical, qHTS; Potency, µM (doses to about 57.5 µM), inactives show at the top dose activity change, negative = inhibition, hits mostly inhibitors; 6% of 1,500 active; note: nearly all actives have a fitted effect of over 55% in size
* hit, by the source's call; i = inactive; u = inconclusive; x = not tested or not shown; [ ] = dose if it differs, or a comment. Sampled rows, rich in hits. Any-hit rate of the full collection: about 2.2%. Unless noted, calls come from the whole dose curve; as a rule, active = well fitted curve in the direction sought with a large enough effect; inconclusive = small, poorly fitted or top-dose-only effect, or another doubt; inactive = no such curve, though single readings can be large; an effect the other way counts as inactive or inconclusive. % is set by controls: 0 for no effect and ±100 for the full control effect; potency is the fitted concentration of half-maximal effect.

SMILES	VACV Venus inh	VACV mCherry inh	Giardia FBPA inh-1	FMDV inh	Giardia growth	Mammalian tox	Giardia FBPA inh-2	Rabbit aldolase	GAPDH coupling
O=C(C[n+]1ccccc1)Nc1c(Cl)cc(Cl)cc1Cl	-2%	i	13µM*	-9%	24%	-6%	7%	8%	9%
Cc1ccc(S(=O)(=O)N2CCN(C(=O)CSc3nnc(C)c(=O)[nH]3)CC2)cc1	-3%	i	28µM*	-12%	u	5%	6%	14%	22%
CCOc1ccccc1CN1CCC(N2CCOCC2)CC1	x	x	8.9µM*	-11%	21%[38.3 µM]	-13%	u	13%	-8%
CN(C)CCn1c(NCc2ccc3c(c2)OCO3)nc2ccccc21	x	x	28µM*	-14%	u	-14%	5%	6%	9%
CC(/C=N/NC(=O)c1ccccn1)=C\c1ccco1	x	x	20µM*	37%	u	25µM*	u	-25%	u
CO/N=C(/C(=O)N[C@@H]1C(=O)N2C(C(=O)O)=CCS[C@H]12)c1cnc(N)s1	x	x	16µM*	x	-21%	3%	-13%	-8%	-6%
O=C1/C(=C\c2ccco2)CCC/C1=C\c1ccco1	13%	-7%	16µM*	10%	14%	u	-4%	5%	-3%
COc1ccc(N2CCN(c3csc4ccccc4c3=O)CC2)cc1	-15%	-18%	x	-13%	x	x	x	x	x
Brc1ccc(CN2CCN(Cc3c[nH]c4ccccc34)CC2)cc1	-24%	u	14µM*	-19%	20µM*	-8%	-4%	1%	1%
O=C(O)c1cccc(N/N=C/c2cc(Br)cc(Br)c2O)c1	-12%	i	14%	21%	x	x	x	x	x
CS(=O)(=O)c1ccc(/C=C2\C=Cc3ccccc32)cc1	-9%	2%	x	x	x	x	x	x	x
CC(=O)N1CCC(=NNc2nc3ccccc3[nH]2)CC1	-3%	-19%	18µM*	14%	u	0%	-10%	-6%	3%
Cc1cc(-c2ccnc(-n3ncc(C(=O)NCC(C)(C)N4CCOCC4)c3C)n2)c(C)s1	22%	8%	x	12%	x	x	x	x	x
COc1cc(-c2cnc3ccccc3c2)cc2c1OCCN(C(=O)CCn1nc(C)cc1C)C2	-4%	-7%	x	-10%	x	x	x	x	x
Cc1ncc2c(c1CNC(=O)c1cncs1)CCN(C(=O)c1cccc(-c3cccc(F)c3)c1)C2	0%	i	x	-4%	x	x	x	x	x
COc1cc(CN2CCOc3ccc(C(O)c4cccnc4)cc3C2)cc(OC)c1 (configuration not stated)	5%	-10%	x	-11%	x	x	x	x	x
O=C(c1cccc(Cl)c1)N1CCN(CCCc2ccccc2)CC1	x	x	13µM*	-11%	-9%	5%	0%	-2%	-12%
Cc1ccc(CCNC(=O)c2ccc(CNS(=O)(=O)c3ccccc3)cc2)cc1	-19%	-8%	x	0%	x	x	x	x	x
COc1ccc(Nc2cc(C)c3c(O)cccc3n2)cc1	-17%	u	u	5%	x	x	x	x	x
Cc1cc(Br)ccc1NC(=O)COC(=O)c1ccccc1OCC(=O)N(C)C	-3%	3%	x	x	x	x	x	x	x
COC(=O)c1cc(CNC(=O)c2ccc3ncccc3c2)cc(NC(=O)c2ccccc2Cl)c1	-6%	-1%	x	3%	x	x	x	x	x
CCC1(C2CCN(Cc3cccc(Cl)c3)CC2)NC(=O)N(CC2COc3ccccc3O2)C1=O (configuration not stated)	-17%	-21%	x	-11%	x	x	x	x	x
COc1ccc(CCCC(=O)N/N=C/c2ccccc2OC)cc1	x	x	16µM*	2%	-12%[10.4 µM]	-12%	u	40µM*	25µM*
COc1cccc(-n2c(SC)nnc2C2CCN(Cc3nc4ccccc4s3)CC2)c1	-9%	-18%	x	-13%	x	x	x	x	x
C=CCN(CC=C)CCOc1ccc(C)cc1[N+](=O)[O-]	x	x	20µM*	49%	u	2%	-1%	1%	-4%
SMILES	VACV Venus inh	VACV mCherry inh	Giardia FBPA inh-1	FMDV inh	Giardia growth	Mammalian tox	Giardia FBPA inh-2	Rabbit aldolase	GAPDH coupling
O=c1oc2ccccc2c2c1C1O[C@](c3ccsc3)(Cc3ccccc31)O2	x	x	18%[12.9 µM]	x	x	x	x	x	x
CCOC1CCCC(n2cnc3c(=S)nc[nH]c32)O1 (configuration not stated)	-9%	i	x	-15%	x	x	x	x	x
CC(=O)N1CCN(C(=S)NC(=O)c2c(-c3ccccc3Cl)noc2C)CC1	2%	0%	16µM*	-10%	0%[10.4 µM]	0%	-3%	9%	2%
Cc1cc(C)c(C)c(OCCOCCN2CCN(C)CC2)c1	-10%	-8%	14%	-15%	x	x	x	x	x
Cc1cnc(C)c(-c2cccc3c2OC(CNC(=O)C[C@@H]2C[C@@H](C)NC(=S)N2)C3)n1 (some centres not stated)	3%	-10%	x	-5%	x	x	x	x	x
N#Cc1ccc(Oc2cccc3cccnc23)c([N+](=O)[O-])c1	-11%	-17%	-28%	-10%	x	x	x	x	x
CC(=O)N/N=C/c1c(C)[nH]n(-c2ccccc2)c1=O	8%	i	16µM*	-10%	0%[10.4 µM]	-10%	-7%	-17%	-19%
CCOC(=O)C(Nc1ccc2ccccc2c1)C(=O)OCC	5%	-22%	3.5µM*	-8%	-1%[38.3 µM]	-18%	u	u	40µM*
CCCCCCN1C[C@@H](O)[C@H](n2cc(C3CC3)nn2)C[C@@H]1c1ccccc1	-28%	i	x	u	x	x	x	x	x
Nc1c(Br)cc(C=O)cc1Br	-6%	-8%	x	x	x	x	x	x	x
O=C(O)c1cc(-c2ccccc2)nc2ccccc12	-13%	-25%	1%	-23%	x	x	x	x	x
Cc1ccc2c(c1)c(C1=c3ccccc3=NC1=O)c(O)n2C	x	x	13%	u	x	x	x	x	x
CCc1nnc(NC(=O)CN2CCN(Cc3cccc(OC)c3)CC2)s1	-20%	-24%	3.2µM*	-3%	u	7%	12%	9%	20%
Cc1ccc(Nc2cc(C)c3c(O)cccc3n2)cc1C	x	x	u	8%	6%[38.3 µM]	-1%	u	u	21µM*
COc1ccc(CN(Cc2ccccc2)C(=O)C2CC2)cc1COc1ccc(NC(C)=O)cc1	-29%	-11%	x	x	x	x	x	x	x
O=C(N/N=C/C=C/c1ccco1)c1cnccn1	-3%[7.34 µM]	-1%[7.34 µM]	20µM*	31%	3%[10.4 µM]	12%	u	-11%	u

Screening results (PubChem BioAssay)
